The record followed here is PubChem BioAssay (NCATS).

The target of experiment [1] is Lysosomal acid glucosylceramidase (Homo sapiens) (UniProt P04062). Kind of experiment: Glucocerebrosidase-p2 (AID 348; in the data active = potency below about 10 µM; note: potency is the fitted concentration of half-maximal effect). Particulars: purified GBA, blue fluorogenic substrate, 40 min. The procedure, abridged:
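Normal human glucocerebrosidase (0.2 nM) with blue fluorogenic substrate (80 uM final) in citrate/phosphate pH 5.9 with 10mM sodium taurocholate, 0.01% tween-20; 40 min RT, NaOH/glycine stop; fluorescence Ex 365/Em 440; AC50 from a titration from 0.6 nM upwards.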

Experiment [2] is described as follows: AP1 Signaling Pathway (AID 357).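 Note: ME-180 reporter cells stimulated with EGF at its EC50 level; % is set by controls: 0 for no effect and ±100 for the full control effect.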 Particulars: ME-180 AP-1-bla reporter, EGF-induced, beta-lactamase ratio, 5 h; at 7.69 µM (top of the series) unless noted. The procedure, abridged:
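In this screen, ME-180 cells in Opti-MEM with 0.5% dialyzed FBS received EC50 EGF and compound titrations for 5 h. AP-1 reporter beta-lactamase was detected via CCF4 ratio, giving AC50 for positive and negative modulators.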

For experiment [3], the target named is Cytochrome P450 1A2 (Homo sapiens) (UniProt P05177). Kind of experiment: p450-cyp1a2 (AID 410; calls by dose curve; note: potency is the fitted concentration of half-maximal effect). Particulars: recombinant CYP1A2, luciferin-ME demethylation, luminescence; series mostly up to 57 µM. A digest of the protocol: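 O-Demethylation of luciferin 6' methyl ether by human CYP1A2 is monitored as luciferase luminescence. Substrate sits at Km (100uM); enzyme is 20nM. Values are scaled to 57 uM furafylline as maximal inhibition.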
Cytochrome P450 1A2 (Homo sapiens), sequence (P05177 whole entry, looked up): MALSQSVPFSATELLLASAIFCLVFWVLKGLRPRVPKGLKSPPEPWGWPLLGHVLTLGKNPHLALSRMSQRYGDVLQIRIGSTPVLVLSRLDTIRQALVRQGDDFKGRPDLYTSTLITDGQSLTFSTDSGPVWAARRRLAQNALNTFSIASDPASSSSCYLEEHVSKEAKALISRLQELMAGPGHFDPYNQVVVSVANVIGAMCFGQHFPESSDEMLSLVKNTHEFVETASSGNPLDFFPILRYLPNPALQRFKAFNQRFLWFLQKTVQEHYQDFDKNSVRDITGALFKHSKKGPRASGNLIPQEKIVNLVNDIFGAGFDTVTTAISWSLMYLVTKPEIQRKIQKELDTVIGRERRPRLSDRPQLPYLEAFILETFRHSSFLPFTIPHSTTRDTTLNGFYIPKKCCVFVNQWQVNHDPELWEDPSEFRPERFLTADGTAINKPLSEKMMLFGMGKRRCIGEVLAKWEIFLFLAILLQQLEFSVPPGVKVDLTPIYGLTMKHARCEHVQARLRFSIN

Experiment [4] can be described thus: Stat Signaling Pathway (AID 446).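 Note: ME-180 cervical cancer cells given 40 pM IL-6 alongside compound; SIE-controlled beta-lactamase reporter measured as 460/530 nm FRET emission ratio; % is set by controls: 0 for no effect and ±100 for the full control effect.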 Particulars: ME-180 SIE beta-lactamase reporter, IL-6 stimulated, 5 h; at 7.69 µM (top of the series) unless noted. A digest of the protocol: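 FRET read-out (405 nm excitation, 460/530 nm emission) of a beta-lactamase reporter under a STAT-inducible element in ME-180 cervical carcinoma cells. Cells with compound receive 40 pM IL-6 for 5 h. Values are normalised to AC90 stimulation and AC90 JAK-inhibitor controls.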

In experiment [5] the target is Glucocorticoid receptor (Homo sapiens) (UniProt P04150). Kind of experiment: GR-EFC Redistribution (AID 451; calls by dose curve; note: potency is the fitted concentration of half-maximal effect). Particulars: CHO-K1 GR-EFC translocation, beta-gal luminescence, 2 h. The procedure, abridged: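 Translocation of GR-ED fusion to nuclear EA restores b-gal, read by luminescence after 1 h room-temperature detection. Engineered CHO-K1 biosensor cells, 1,000/well, exposed 2 h at 37 C to titrations up to 46 uM final.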
Glucocorticoid receptor (Homo sapiens), sequence (P04150 whole entry, looked up, the tested form may be a part): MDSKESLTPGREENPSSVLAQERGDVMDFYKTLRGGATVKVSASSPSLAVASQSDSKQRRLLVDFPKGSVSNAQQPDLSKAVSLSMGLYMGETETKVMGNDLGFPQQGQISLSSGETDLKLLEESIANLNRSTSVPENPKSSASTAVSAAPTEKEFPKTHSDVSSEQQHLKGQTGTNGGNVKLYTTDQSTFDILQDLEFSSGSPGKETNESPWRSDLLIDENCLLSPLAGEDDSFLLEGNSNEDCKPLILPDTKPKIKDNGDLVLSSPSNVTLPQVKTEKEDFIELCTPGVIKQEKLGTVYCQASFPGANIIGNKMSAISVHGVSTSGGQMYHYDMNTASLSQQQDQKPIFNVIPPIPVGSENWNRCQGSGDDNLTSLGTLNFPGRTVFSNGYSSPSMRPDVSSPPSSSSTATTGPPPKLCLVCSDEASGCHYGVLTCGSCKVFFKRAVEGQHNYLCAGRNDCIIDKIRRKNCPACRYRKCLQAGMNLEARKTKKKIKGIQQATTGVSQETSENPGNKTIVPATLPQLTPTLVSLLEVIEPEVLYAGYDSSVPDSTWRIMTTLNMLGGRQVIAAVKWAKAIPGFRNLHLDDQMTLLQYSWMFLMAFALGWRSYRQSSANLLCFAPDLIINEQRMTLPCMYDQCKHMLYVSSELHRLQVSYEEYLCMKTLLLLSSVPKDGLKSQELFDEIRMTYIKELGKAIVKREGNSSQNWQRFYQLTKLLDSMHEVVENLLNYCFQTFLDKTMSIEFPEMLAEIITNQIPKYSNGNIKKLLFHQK

Experiment [6] addresses Mitogen-activated protein kinase 10 (Mus musculus) (UniProt Q61831). Kind of experiment: JNK3 AlphaScreen Assay (AID 530).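 Note: kinase came from lysate of stimulated human HepG2 cells; signal reports phosphorylation of biotinylated GST-cJun 1-79 at Ser73 with 10 µM ATP; % is set by controls: 0 for no effect and ±100 for the full control effect.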 To be noted: JNK3 lysate, c-Jun phosphorylation; series mostly up to 57.1 µM. A digest of the protocol: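 qHTS titrations with 15 min compound pre-incubation before adding ATP (10 uM final). Read-out: AlphaScreen of Ser73-phosphorylated biotin-GST-cJun using HepG2 lysate JNK3 activated by IL-1β and TNFα.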
For orientation: Alpha assays give light when donor and acceptor beads are brought close together.

The target in experiment [7] is 3',5'-cyclic-AMP phosphodiesterase 4B (Homo sapiens) (UniProt Q07343). Kind of experiment: qHTS Assay for Inhibitors of PDE-IV (AID 607; active = well fitted activation curve with a large enough effect in the main read-out, with a control signal flat, not every such curve was filed as active; note: % of control where 0% means no effect). Particulars: HEK293 ACTOne CNG channel cells, membrane potential fluorescence; series mostly up to 22.9 µM. The procedure, abridged: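 Cell-based read-out of cAMP via a modified cyclic nucleotide-gated channel and membrane potential dye (535/590 nm) in HEK293 cells expressing PDE4 endogenously. Compounds tested up to 22.9 uM final; 100 uM RO 20-1724 reference.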
3',5'-cyclic-AMP phosphodiesterase 4B (Homo sapiens), sequence (Q07343 whole entry, looked up): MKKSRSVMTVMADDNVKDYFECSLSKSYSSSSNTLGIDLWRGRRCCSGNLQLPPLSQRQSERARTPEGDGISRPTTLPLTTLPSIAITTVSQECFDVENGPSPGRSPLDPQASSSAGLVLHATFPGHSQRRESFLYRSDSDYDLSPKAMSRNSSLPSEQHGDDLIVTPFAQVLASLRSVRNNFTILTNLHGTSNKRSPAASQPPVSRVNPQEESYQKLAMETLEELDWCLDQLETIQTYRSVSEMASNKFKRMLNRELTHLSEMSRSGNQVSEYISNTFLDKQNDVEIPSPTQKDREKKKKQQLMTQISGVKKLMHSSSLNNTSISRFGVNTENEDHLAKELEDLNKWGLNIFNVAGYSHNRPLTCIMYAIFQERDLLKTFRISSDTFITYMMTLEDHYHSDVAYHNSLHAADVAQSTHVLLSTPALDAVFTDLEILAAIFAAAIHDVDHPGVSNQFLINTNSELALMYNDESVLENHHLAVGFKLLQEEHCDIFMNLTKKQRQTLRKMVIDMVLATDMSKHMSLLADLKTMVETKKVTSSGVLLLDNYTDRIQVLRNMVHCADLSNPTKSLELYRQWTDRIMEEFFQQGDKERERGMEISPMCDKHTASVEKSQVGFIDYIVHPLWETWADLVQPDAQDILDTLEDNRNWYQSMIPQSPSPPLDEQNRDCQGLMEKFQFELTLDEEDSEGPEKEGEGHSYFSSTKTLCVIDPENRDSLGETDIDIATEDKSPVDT

Experiment [8] can be described thus: Primary qHTS for small molecule stabilizers of the endoplasmic reticulum resident proteome: Secreted ER Calcium Modulated Protein (SERCaMP) assay (AID 1508630; active = well fitted curve in the direction sought with a large enough effect; an effect the other way counts as inactive or inconclusive; note: % is set by controls: 0 for no effect and ±100 for the full control effect). Particulars: SH-SY5Y GLuc-SERCaMP (Gaussia luciferase released on ER calcium loss) secretion, thapsigargin, luminescence; series mostly up to 38.4 µM. The procedure, abridged:
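The SH-SY5Y reporter protocol was run at 3 concentrations up to 38.3 uM (primary) or 11 concentrations (follow-up): 16 h compound, 100 nM thapsigargin for 4 h, then extracellular luciferase luminescence.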
For orientation: In qHTS, concentration-response curves come from the screen itself.

In experiment [9] the target is Cytochrome P450 3A4 (Homo sapiens) (UniProt P08684). Kind of experiment: qHTS Assay for Activators of Cytochrome P450 3A4 (AID 885; active = well fitted curve in the direction sought with a large enough effect; an effect the other way counts as inactive or inconclusive; note: nearly all actives have a fitted effect of over 65% in size). Particulars: recombinant CYP3A4, Luciferin-PPXE luminescence, 60 min; series mostly up to 57.1 µM. A digest of the protocol:
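Luminescent readout of luciferin formed from 25 uM Luciferin-PPXE (KM level) by 20 nM CYP3A4 in 200 mM KPO4, with 60 min NADPH-driven reaction at room temperature after 10 min compound exposure. Ketoconazole (57 uM) defined 100% inhibition.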

Experiment [10] is described as follows: qHTS Assay for Identification of Small Molecule Agonists for Hypoxia Response Element Signaling Pathway (AID 914; active = well fitted activation curve with a large enough effect in the signal ratio, with a control signal flat, not every such curve was filed as active; the % refers to the signal ratio; note: potency is the fitted concentration of half-maximal effect; for activation: % of control where 0% means no effect). To be noted: ME-180 (cervical carcinoma) HRE-bla reporter, beta-lactamase ratio, CoCl2, 17 h; activation: hits give high values. A digest of the protocol: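 qHTS titration; ME-180 HRE-bla cells; EC50 CoCl2 co-treatment, 17 h at 37 degrees Celsius; CCF4 dye, ex 405nm, em 460nm and 530nm; %Activity from ratio; AC50.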

In experiment [11] the target is Cytochrome P450 2D6 (Homo sapiens) (UniProt P10635). Kind of experiment: qHTS Assay for Inhibitors and Substrates of Cytochrome P450 2D6 (AID 891; active = well fitted curve in the direction sought with a large enough effect; an effect the other way counts as inactive or inconclusive; note: potency is the fitted concentration of half-maximal effect; nearly all actives have a fitted effect of over 60% in size). To be noted: recombinant CYP2D6, luciferin-ME EGE luminescence; series mostly up to 57.1 µM. A digest of the protocol: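 Luminescent read-out of luciferin formed by 5 nM human CYP2D6 demethylating 30 uM Luciferin-ME EGE (Km level) over 60 min at room temperature after NADPH regeneration addition. Data normalized to full inhibition by 1.43 uM quinidine.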
Cytochrome P450 2D6 (Homo sapiens), sequence (P10635 whole entry, looked up): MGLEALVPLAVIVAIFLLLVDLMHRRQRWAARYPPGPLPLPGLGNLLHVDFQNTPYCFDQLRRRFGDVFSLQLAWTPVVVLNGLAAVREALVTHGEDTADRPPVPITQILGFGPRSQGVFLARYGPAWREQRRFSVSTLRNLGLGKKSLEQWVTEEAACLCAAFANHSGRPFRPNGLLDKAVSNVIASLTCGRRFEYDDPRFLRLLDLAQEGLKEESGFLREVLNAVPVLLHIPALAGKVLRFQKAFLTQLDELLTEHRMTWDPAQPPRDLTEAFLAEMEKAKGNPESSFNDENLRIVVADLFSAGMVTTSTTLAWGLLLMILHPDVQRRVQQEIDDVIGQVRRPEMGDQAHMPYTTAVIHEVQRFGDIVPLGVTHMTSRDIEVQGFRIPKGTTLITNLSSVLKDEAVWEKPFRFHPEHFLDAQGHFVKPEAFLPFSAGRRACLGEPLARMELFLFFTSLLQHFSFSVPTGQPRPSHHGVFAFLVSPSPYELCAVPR

Unmarked numbers belong to inactive results. Results filed as inconclusive are left out. The source made the active and inactive calls. Unless noted, calls come from the whole dose curve; as a rule, active = well fitted curve in either direction with a large enough effect (not every such curve was filed as active); inconclusive = small, poorly fitted or top-dose-only effect, or another doubt; inactive = flat fitted curve, though single readings scatter.

Cytochrome P450 3A4 (Homo sapiens), sequence (P08684 whole entry, looked up): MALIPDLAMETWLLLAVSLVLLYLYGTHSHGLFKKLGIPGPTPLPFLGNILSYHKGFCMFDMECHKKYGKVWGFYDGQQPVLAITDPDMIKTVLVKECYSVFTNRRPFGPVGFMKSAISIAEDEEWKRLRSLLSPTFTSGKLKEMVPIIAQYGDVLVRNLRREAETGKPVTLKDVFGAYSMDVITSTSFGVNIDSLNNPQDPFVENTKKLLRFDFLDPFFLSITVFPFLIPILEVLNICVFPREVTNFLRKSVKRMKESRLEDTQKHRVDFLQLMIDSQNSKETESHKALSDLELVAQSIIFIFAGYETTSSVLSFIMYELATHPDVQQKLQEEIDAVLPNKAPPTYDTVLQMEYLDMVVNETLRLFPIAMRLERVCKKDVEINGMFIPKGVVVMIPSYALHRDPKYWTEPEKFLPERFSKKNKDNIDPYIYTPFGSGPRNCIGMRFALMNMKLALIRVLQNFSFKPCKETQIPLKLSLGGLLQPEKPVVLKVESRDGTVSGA
Lysosomal acid glucosylceramidase (Homo sapiens), sequence (P04062 whole entry, looked up): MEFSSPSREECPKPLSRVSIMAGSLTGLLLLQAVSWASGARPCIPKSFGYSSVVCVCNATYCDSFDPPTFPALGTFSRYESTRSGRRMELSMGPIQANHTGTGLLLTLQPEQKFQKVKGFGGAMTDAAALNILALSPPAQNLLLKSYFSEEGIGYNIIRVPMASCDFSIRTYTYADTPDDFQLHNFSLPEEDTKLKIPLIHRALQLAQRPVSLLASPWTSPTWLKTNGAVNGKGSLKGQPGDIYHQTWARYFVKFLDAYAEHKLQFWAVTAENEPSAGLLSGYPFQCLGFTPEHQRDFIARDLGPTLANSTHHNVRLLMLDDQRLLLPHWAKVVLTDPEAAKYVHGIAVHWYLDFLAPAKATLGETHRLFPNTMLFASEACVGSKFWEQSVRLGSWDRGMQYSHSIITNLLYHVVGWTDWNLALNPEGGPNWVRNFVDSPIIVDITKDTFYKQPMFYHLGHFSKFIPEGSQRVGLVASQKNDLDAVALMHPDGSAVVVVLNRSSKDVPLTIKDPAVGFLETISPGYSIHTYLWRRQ

Take `Cn1cccc1C(=O)N1CCC2(CC1)CCN(c1ccccn1)CC2`: the Potency in experiment [1] was greater than 11.4 µM; in experiment [3] it was 15.8 µM (active); in experiment [5] it was greater than 46 µM. Further, the activity change, negative = inhibition in experiment [2] was -0.389%. For the same molecule, the activity, negative = inhibition in experiment [4] was -4.58%. In addition, the Potency result in experiment [6] and in experiment [7] was “inactive” throughout. Also, the outcome in experiment [8] was inactive.
In the case of `O=C(c1csnn1)N1CCC[C@@]2(CCN(c3ccncc3)C2)C1`, the values for the Potency in experiment [1] and in [5] were greater than 11.4 µM and greater than 46 µM, respectively. The activity change, negative = inhibition in [2] was 13.9%. Moreover, the Potency entry in [3], in experiment [6] and in experiment [7] was “inactive” in each case. In addition, the activity, negative = inhibition in [4] was 8.6%. In [8], the result was inactive.
On to `N#Cc1cccc(NC(=O)N2CCCC3(CCN(C(=O)c4cc(C(F)(F)F)cc(C(F)(F)F)c4)CC3)C2)c1`, for which the figures for the Potency in [1], in experiment [3] and in experiment [5] were greater than 11.4 µM, 6.31 µM (active) and greater than 46 µM, respectively. The activity change, negative = inhibition in [2] was -21.5%. For the same molecule, in experiment [4], the activity, negative = inhibition is -13.7%. Moreover, the Potency entry in [6] and in [9] was “inactive” each time. The activation in experiment [10] was -10.4%. Also, the outcome in [8] was inactive.
On to `Cn1c(=O)c(-c2cccs2)nc2cnc(Oc3ccccc3)nc21`, for which the Potency in experiment [1] is greater than 11.4 µM; in experiment [3], 7.94 µM (active); in experiment [5], greater than 46 µM; in experiment [10], 3.16 µM (active). For the same molecule, the activity change, negative = inhibition in experiment [2] was 12.2%. Also, in experiment [7], the Potency result was “inactive”. Also, the outcome in experiment [8] was inactive.
`CC(=O)N1CCC[C@@]2(CCN(c3ccccc3)C2)C1`: the Potency is greater than 11.4 µM in [1] and greater than 46 µM in experiment [5]. Further, in experiment [2], the activity change, negative = inhibition is -11%. The Potency entry in experiment [3], in experiment [6], in experiment [7] and in [9] was “inactive” each time. In experiment [4], the activity, negative = inhibition is -6.46%. Besides, the outcome in experiment [8] was inactive.
Turning to `O=C(c1cnccn1)N1CCC2(CC1)CN(Cc1cc(C(F)(F)F)cc(C(F)(F)F)c1)C2`, the results for the Potency in experiment [1], in [5] and in experiment [11] were greater than 11.4 µM, greater than 46 µM and 0.398 µM (active), respectively. Also, in experiment [2], the activity change, negative = inhibition was -17.8%. Moreover, the Potency result in [3], in experiment [6] and in experiment [7] was “inactive” throughout. In addition, the activity, negative = inhibition in experiment [4] was -1.36%. Besides, the outcome in experiment [8] was inactive.
As for `CC(C)NC(=O)N1CCCC2(CCN(C(=O)c3ccco3)CC2)C1`, the Potency is greater than 11.4 µM in experiment [1], greater than 46 µM in experiment [5] and 2.51 µM (active) in experiment [11]. The activity change, negative = inhibition in [2] is 4.82%. Besides, the Potency result in experiment [3], in experiment [6], in experiment [7] and in experiment [9] was “inactive” throughout. The activity, negative = inhibition in [4] was -11.2%. Moreover, the outcome in experiment [8] was inactive.
As for `COC(=O)N1CCC2(CCCN(Cc3ccccc3)C2)CC1`, the figures for the Potency in [1] and in experiment [5] were greater than 11.4 µM and greater than 46 µM, respectively. For the same molecule, the activity change, negative = inhibition in [2] is -5.44%. For the same molecule, the Potency entry in experiment [3], in experiment [6] and in experiment [7] was “inactive” in each case. In [4], the activity, negative = inhibition was 2.77%. In experiment [8], the result was inactive.
